Polio RdRp inh: poliovirus RdRp elongation inhibitors, primary screen, biochemical, fluorescence polarization, total intensity | Genome polyprotein (Poliovirus type 1 (strain Mahoney)), P03300 | poliovirus polymerase elongation; hits give low values | % elongation, % (compound at 16.7 µg/mL) | 0.66% of 150,000 active | AID 588519, 2011; in the data active = % elongation below about 90%
Mtb MenB inh: M. tuberculosis MenB inhibitors, primary screen, biochemical, absorbance; inhibition, % (test concentration not listed); MenB enzyme assay, absorbance read-out; AID 540299, 2011; 1,4-dihydroxy-2-naphthoyl-CoA synthase (Mycobacterium tuberculosis (strain ATCC 25618 / …; 0.43% of 100,000 active; in the data active = inhibition above about 21%, passing the limit was not always enough
MbtI inh: MbtI salicylate synthase inhibitors, primary screen, biochemical, fluorescence intensity; AID 493033, 2011; inhibition, % (test concentration not listed); 0.89% of 100,000 active; purified MbtI enzyme, fluorescence intensity read-out; P9WFX0; in the data active = inhibition mostly above about 56%, no sharp cut-off; inactive = mostly below about 77%
Target sequence (P9WFX0 whole entry, looked up): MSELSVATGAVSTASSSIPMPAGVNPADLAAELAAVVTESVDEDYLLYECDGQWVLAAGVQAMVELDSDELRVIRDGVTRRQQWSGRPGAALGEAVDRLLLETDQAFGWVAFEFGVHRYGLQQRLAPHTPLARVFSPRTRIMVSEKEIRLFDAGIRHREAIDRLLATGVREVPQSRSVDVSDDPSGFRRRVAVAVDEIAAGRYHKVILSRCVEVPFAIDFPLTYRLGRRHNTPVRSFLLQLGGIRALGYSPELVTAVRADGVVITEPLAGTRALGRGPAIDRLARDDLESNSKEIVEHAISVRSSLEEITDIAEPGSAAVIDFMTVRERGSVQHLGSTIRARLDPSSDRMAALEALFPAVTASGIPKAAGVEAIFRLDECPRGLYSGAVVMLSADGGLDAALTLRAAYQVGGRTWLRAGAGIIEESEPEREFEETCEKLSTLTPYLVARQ
A number is an active result; . = inactive; / = no result given; ! = a repeat was not active. Shown are actives, neighbours in structure and some others; about 1.4% of the full set was active somewhere.

SMILES	Polio RdRp inh	Mtb MenB inh	MbtI inh
CCN(CC)C(=O)CN1CCN(c2cccc(Cl)c2)CC1	.	33	.
Cc1ccc(OCCSc2nc(O)cc(=O)n2C2CCCC2)cc1	/	.	.
CC1(NC(=O)CN2CCCCC2c2nc3ccccc3s2)CCS(=O)(=O)C1 (centres undefined)	.	.	.
C=CCC(O)(CN)CC=C	.	32	.
Cc1cc(=O)[nH]c2c(C)c(Cl)ccc12	.	29	.
O=C1Nc2ccccc2/C1=N\N1C(=O)C2C=CC=CC2C1=O (centres undefined)	.	.	/
NC(CC(=O)O)c1ccc2c(c1)OCO2 (centres undefined)	.	.	.
Clc1ccc(Nc2nnns2)cc1	.	.	59
CSc1scc2c1C(=O)CC(C)(C)C2	.	.	.
S=c1[nH]nc(Cc2ccccc2)n1Cc1ccccc1	.	.	62!
Cc1ccc2c(CC(=O)Nc3ccccc3C(F)(F)F)coc2c1C	.	/	/
Cc1nn2cnnc2c(C)c1CCC(=O)N1CCCC1	.	.	.
COC(=O)c1c(-c2cccs2)csc1NC(=O)c1ccc(C(C)C)cc1	67.0	/	/
CCn1c(SCC(=O)Nc2ccc(C)c(C)c2)nnc1-c1nonc1NC(C)=O	.	/	/
Cc1cc(Sc2nnc3c(n2)[nH]c2ccccc23)n2c(nc3ccccc32)c1C#N	.	.	.
CCOC(=O)c1c(NC(=O)COc2ccc(OC)cc2)sc(C(=O)N(CC)CC)c1C	.	/	/
CCCCc1ccc(N/C=c2/c(C)c(C#N)c3nc4ccccc4n3c2=O)cc1	.	.	.
O=C(CC12CC3CC(CC(C3)C1)C2)NCC(=O)N1CCN(Cc2ccccc2)CC1	.	.	.
CN1C(=O)C(=Cc2ccccc2OCc2ccccc2)C(=O)N(C)C1=S	.	.	.
CC1(C)CSC(=NCc2ccccc2)N1C(=O)Cn1[nH]c(=O)c2ccccc2c1=O	.	.	.
O=C(O)CCSC1CC(=O)N(c2ccc(F)cc2)C1=O (centres undefined)	.	.	.
Cn1ccnc1SCc1nc2ccccc2c(=O)[nH]1	.	.	.
NC(=O)c1c(NC(=O)c2cc(-c3ccc(F)cc3)on2)sc2c1CCCC2	76	/	/
CCc1ccc(OC)c(S(=O)(=O)n2ccnc2)c1	.	.	.
O=c1c2c(-c3ccccc3)csc2nc2n1CCC2	.	.	/
SMILES	Polio RdRp inh	Mtb MenB inh	MbtI inh
CC(NC(=O)CCn1[nH]c(=O)ccc1=O)C12CC3CC(CC(C3)C1)C2 (centres undefined)	.	.	.
CS(=O)(=O)CS(=O)(=O)NNc1ncc(C(F)(F)F)cc1Cl	.	.	57.4
CCCCc1c(C(=O)O)cccc1C(=O)O	.	27	.
COc1ccc(C(=O)NN=C2CCCC2)cc1	.	.	.
CC(NCCCO)c1ccncc1 (centres undefined)	.	.	.
Cc1ccc2nc(SC(C)C(=O)Nc3ccc(C#N)cc3)[nH]c2c1 (centres undefined)	.	.	.
CN(c1ccc(O)cc1)c1nc(O)c(C2=c3ccccc3=NC2=O)s1	.	.	.
Cc1sc2nc(CCl)[nH]c(=O)c2c1C	.	/	.
O=C(CC1SC(=O)N(c2ccccc2)C1=O)Nc1ccccc1 (centres undefined)	.	.	.
O=C(Nc1ccc2nc3n(c(=O)c2c1)CCCC3)C1COc2ccccc2O1 (centres undefined)	.	.	.
CC(C)NC(=S)N/N=C/c1cccc(O)c1	.	.	.
CC1CCN(S(=O)(=O)c2ccc3[nH]c(=O)cc(C(=O)NCCCN4CCOCC4)c3c2)CC1	.	.	.
Cc1nc(-c2cc(C(=O)O)n(C)c2)cs1	.	.	.
Cn1nc(C(=O)NCc2cccc(Cl)c2)c2c1-c1ccccc1SC2	.	/	/
c1cncc(-c2nnc(-c3cccnc3)nn2)c1	66	.	/
CCN(CC(=O)Nc1ccc(Br)cc1)CC(=O)Nc1ccc(NC(C)=O)cc1	.	.	.
CCC(C)n1c(=O)[nH]c2c1c(=O)n(C)c(=O)n2C (centres undefined)	/	/	.
COc1cc(NC(=O)C2CCCC2)c(C(=O)OCC(=O)N2CC(C)CC(C)C2)cc1OC (centres undefined)	.	.	.
CC(C)CCNC(=O)C1CCN(Cc2cccc(OCc3ccccc3)c2)CC1	74	.	/
Nc1nnc(CCCn2c(=O)oc3ccccc32)s1	86.0	.	/
CS(=O)(=O)N(CC(=O)NCC1CCCO1)Cc1ccc(Cl)c(Cl)c1 (centres undefined)	.	.	.
COc1ccc(C=C2C(=O)N(C)C(=S)N(C)C2=O)c(C)c1	.	.	.
COC(=O)c1oc2cc(C)ccc2c1C	.	.	.
NC(=O)C1C2C=CC(C2)C1C(=O)O (centres undefined)	.	.	.
Cc1nc(-c2ccc(C(=O)O)cc2)cs1	.	28	.
SMILES	Polio RdRp inh	Mtb MenB inh	MbtI inh
Cc1ccc(C(=O)Nc2ccc3c(c2)OCO3)cc1	.	.	/
CC1CCCCN1C(=O)c1ccccc1NS(=O)(=O)c1ccc(F)cc1 (centres undefined)	.	41	.
COC(=O)C(C#N)c1nc2ccccc2nc1Cl (centres undefined)	83	.	.
O=C(Cc1n[nH]c(=O)c2ccccc12)N1CCCSc2ccccc21	.	.	.
O=C(O)/C=C/C(=O)NC1CCCCC1NC(=O)/C=C/C(=O)O (centres undefined)	.	.	.
CSc1ccccc1NC(=O)CN1CCc2ccccc21	88	.	.
CCC1=CC(c2ccccc2)NC(=S)N1 (centres undefined)	.	.	/
O=S1(=O)CCC(NC(=S)S)C1 (centres undefined)	.	/	96
CC(=O)NC1=C(c2ccccc2)C(=O)c2ccccc2C1=O	.	.	.
Cc1sc2nc(CCl)[nH]c(=O)c2c1-c1ccccc1	89	/	82
CC(=O)N1CCN(c2nc(N)c3c(N)nc4c(c3c2C#N)CC(=O)N4C)CC1	18	.	.
Cc1ccc(Cl)cc1NC(=O)COC(=O)Cc1ccc(Cl)cc1	.	/	.
Cc1ccc(C2CC(c3cccs3)=NN2C(=O)CSc2nnc(CNC(=O)c3cccs3)n2C)cc1 (centres undefined)	.	.	.
Cc1ccc(C)c2[nH]c(=O)c(C3NC(=O)c4ccccc4N3)cc12 (centres undefined)	.	42	.
CCc1ccc(S(=O)(=O)/N=C2/C=C(Nc3ccccc3)C(=O)c3ccccc32)cc1	.	.	.
O=C(Cc1coc2cc(O)ccc12)OCC(=O)c1ccc2[nH]c(=O)[nH]c2c1	72.0	.	.
N/C(=N\C(=O)Nc1ccccc1)N1CCN(Cc2ccccc2)CC1	.	.	.
O=C1NC(c2cccs2)Nc2ccccc21 (centres undefined)	.	.	.
Cc1sc2ncn(CC(=O)c3ccccc3)c(=O)c2c1C	.	.	.
CCCCCOc1ccc(NC(=O)Cn2c(-c3cncs3)nc3ccccc32)cc1	89	/	/
CN(Cc1ccc(C(C)(C)C)cc1)C(=O)c1ccc(N(C)C)cc1	.	.	.
CC(C)C(c1nnnn1Cc1ccccc1)N1CCN(c2ccccc2)CC1 (centres undefined)	.	32	.
Cc1sc2nc[nH]c(=S)c2c1C	.	.	57!
O=C(c1ccc(=O)[nH]c1)N1CCCSC1=Nc1cccc(C(F)(F)F)c1	.	.	.
CCOC(=O)c1c(NC(=O)C(C)Oc2ccc(Cl)c(C)c2)sc2c1CCCC2 (centres undefined)	.	/	/
Cc1ccc2nc(SCC(=O)N3CCCCC3)c(C#N)cc2c1	.	41	.
O=C1C=CC(=O)N1CCc1ccc(Cl)cc1	.	.	100.5
